Our source for the growth values is PubChem BioAssay (NCI).

This is part of a sample that, as a whole, favours compounds with a hit. Of some 83,000 tested, about 20% had one in any assay.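 Values shown are percent growth following 48 h exposure of cells in 96-well plates to a single concentration of compound; below 10 was considered active.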 A number with no mark means an inactive call. The source made the active and inactive calls.

Experiment in all cases: NCI-60 one-dose screen, 48 h (100 = growth as untreated, 0 = no growth, -100 = all killed)
Conditions in all cases: 10 µM unless noted

Experiment [1] concerns SR leukemia.
For experiment [2], the system named is OVCAR-8 ovarian.
The subject of experiment [3] is OVCAR-5 ovarian.
Experiment [4] relates to OVCAR-4 ovarian.
Experiment [5] has as its system SK-OV-3 ovarian.
The test system of experiment [6] is IGROV1 ovarian.
The subject of experiment [7] is HS 578T breast.
Experiment [8] concerns NCI/ADR-RES ovarian.
Experiment [9] deals with T-47D breast.
Experiment [10] deals with BT-549 breast.
The test system of experiment [11] is MDA-MB-435 melanoma.
For experiment [12], the system named is SW-620 colon.
Experiment [13] deals with MCF7 breast.
For experiment [14], the system named is HCT-116 colon.
Experiment [15] has as its system HCC-2998 colon.
Experiment [16] concerns KM12 colon.
For experiment [17], the system named is RPMI-8226 leukemia.
Experiment [18] concerns OVCAR-3 ovarian.

Turning to `Nc1nc(-c2cccc([N+](=O)[O-])c2)c(N=Nc2ccc([N+](=O)[O-])cc2Cl)s1`, the growth in experiment [1] was 5.91% (active); in experiment [2], 7.59% (active); in experiment [3] it was 21%; in experiment [4], 16.3%; in experiment [5] it was -11% (active); in experiment [6] it was 30.6%. The growth in experiment [7] is -4.26% (active); in experiment [8] it was 6.4% (active); in [9], 4.47% (active); in [10], -24.9% (active); in experiment [11] it was 6.11% (active); in [12] it was 13%. Besides, the growth was 2.17% (active) in [13], 0.397% (active) in experiment [14], 12.9% in experiment [15] and 2.86% (active) in [16].
For the compound `N#Cc1ccccc1Cn1c2nc(=N)c3ccccc3c-2nc2ccccc21`, the growth was 77.2% in [17]; 66.4% in experiment [2]; 78.6% in [3]; 29.8% in experiment [4]; 79.2% in experiment [5]; 49.6% in [6]. Further, the growth was -5.06% (active) in experiment [18]; 97.8% in experiment [7]; 71.1% in experiment [8]; 66.8% in [9]; 88% in experiment [10]; 70% in experiment [11]. The growth in [12] is 54.6%; in experiment [13], 34.7%; in experiment [14], 46.9%; in experiment [15], 60.2%; in [16], 60.7%.
For the compound `Cc1ccc2sc3c(c2c1)OC(N)=C(C#N)C3c1ccc(Cl)cc1` (stereo unspecified), the growth in experiment [17] is 93.2%; in experiment [2] it was 96.7%; in experiment [3] it was 93.4%; in [4], 91.1%; in [5], 85.7%; in [6], 65.2%. The growth in experiment [7] was 78.3%; in experiment [8], 76.2%; in experiment [9] it was 56.6%; in [10], 26.3%; in experiment [11], -10.7% (active); in experiment [13] it was 13.8%. Further, the results for the growth in [14], in [15] and in experiment [16] were 88%, 84.8% and 45.5%, respectively.
For `CN1CCN(Cc2ccc(NC(=O)c3cncc(C#Cc4cnn5cccnc45)c3)cc2C(F)(F)F)CC1`, the growth in experiment [1] was -16.3% (active); in experiment [2], 13.5%; in [3], 26%; in experiment [4] it was 27.9%; in experiment [5], 28.3%; in experiment [6], 5.44% (active). Moreover, the growth in [7] is 27.2%; in experiment [8] it was 26.5%; in [9], 54.2%; in experiment [10], 47.1%; in [11], 3.16% (active); in experiment [13] it was -2.5% (active). Moreover, the growth in experiment [14] was 4.34% (active); in experiment [15], 12.7%; in experiment [16], 2.87% (active).
Consider `NS(=O)(=O)c1ccc(Nc2cc(-c3ccccc3)nc(SCC(=O)c3ccccc3)n2)cc1`, for which the growth in experiment [1] was 101%; in [2], 99.3%; in experiment [3] it was 104%; in experiment [5] it was 110%; in experiment [6], 97.4%; in experiment [7], 107%. The growth in [8] is 101%; in experiment [9] it was 97.5%; in [10] it was 97.6%; in [11], 93.4%; in experiment [12], 102%; in [13], 89.5%. In addition, the values for the growth in experiment [14], in experiment [15] and in experiment [16] were 101%, 101% and 102%, respectively.
On to `C/C(=N\O)[C@H]1C[C@]23CC[C@]4(C)[C@H](CC[C@@H]5[C@@]6(C)CC/C(=N/O)C(C)(C)[C@@H]6CC[C@]54C)[C@H]2[C@H](C)C1(C)OC3`, for which the growth in experiment [1] was 98.7%; in experiment [2] it was 106%; in experiment [3], 105%; in experiment [4] it was 82.8%; in experiment [5], 122%; in experiment [6], 86.2%. In addition, the growth in experiment [18] was 113%; in [7], 104%; in [8] it was 113%; in [9], 108%; in experiment [10], 107%; in experiment [11], 97.2%. Further, the growth in [12] is 99.9%; in experiment [13] it was 93.3%; in experiment [14], 97.2%; in [15] it was 115%; in experiment [16], 102%.
Regarding `CN1CCN(Cc2ccc(NC(=O)c3cncc(C#Cc4cnc5ccc(NCCCO)nn45)c3)cc2C(F)(F)F)CC1`, the growth in experiment [1] is -15.6% (active); in [2], -8.06% (active); in [3], 4.78% (active); in experiment [4] it was -19.9% (active); in experiment [5], -47.5% (active); in experiment [6] it was 9.68% (active). Further, the growth was -26.5% (active) in [7]; 74.1% in experiment [8]; 1.95% (active) in experiment [9]; -81.5% (active) in experiment [10]; -39.8% (active) in experiment [11]; -34.6% (active) in experiment [12]. In addition, the growth in experiment [13] is -34.5% (active); in [14] it was -83.6% (active); in experiment [15], -9.99% (active); in experiment [16] it was -12.1% (active).
Consider `COc1cc2nc(Cl)nc(Nc3cccc(C4=Nc5c(N)nc(N)nc5NC(c5ccc(Br)cc5)C4)c3)c2cc1OC` (stereo unspecified), for which the growth was -2.07% (active) in experiment [17]; 54.6% in [2]; 113% in experiment [3]; 103% in [4]; 125% in [5]; 94.1% in [6]. The growth in experiment [18] is 72.6%; in experiment [7] it was 79.8%; in experiment [8] it was 86.6%; in [9] it was 85.1%; in experiment [10] it was 87.8%; in experiment [11], 47.4%. The growth is 46.5% in [12], -10.5% (active) in [14], 41.5% in [15] and 24.3% in experiment [16].
For the compound `COc1ccc2[nH]cc(-c3csc4nc(-c5ccccc5)cn34)c2c1`, the growth is 20.1% in [1]; 24.1% in [2]; 46.2% in [3]; 56.5% in [4]; 16.1% in [5]; 41.6% in experiment [6]. In addition, the growth in [7] is -3.7% (active); in experiment [8], 5.97% (active); in [9] it was 30.7%; in [10], 45.8%; in experiment [11] it was -47.7% (active); in experiment [12], 25.1%. Also, the growth in [14] is 4.36% (active); in experiment [15] it was 6.03% (active); in experiment [16] it was 11.6%.
For the compound `COc1cc(OC)c(S(N)(=O)=O)cc1C(C)=O`, the growth was 103% in [17]; 104% in [2]; 107% in [3]; 102% in [4]; 109% in experiment [5]; 112% in experiment [6]. The growth in experiment [7] was 112%; in experiment [8], 111%; in experiment [9], 98.3%; in experiment [10] it was 115%; in [11] it was 107%; in [12], 113%. Besides, the growth in [13] was 89.8%; in experiment [14], 114%; in experiment [15], 106%; in [16], 104%.
In the case of `CC(=O)c1cc(C(=O)N2c3ccccc3Sc3ccccc32)n2ccc3ccccc3c12`, the growth was 16.6% in experiment [1]; 32.7% in experiment [2]; 69.7% in experiment [3]; 73.6% in experiment [4]; 48.7% in experiment [5]; 49.9% in experiment [6]. Further, the growth in experiment [7] is 16%; in [8] it was 13.4%; in experiment [9], 27.5%; in experiment [10], 37%; in [11], 0.748% (active); in experiment [12], 26.3%. Moreover, the growth in experiment [13] is 17.8%; in experiment [14], 24.4%; in experiment [15], 74.9%; in experiment [16], 31.7%.
For the compound `COc1ccc(/C(N)=N/C(N)=N/c2nc3ccccc3s2)cc1`, the growth in [1] is 13.4%; in experiment [2] it was 97.3%; in experiment [3], 103%; in experiment [4], 76.5%; in experiment [5], 99.6%; in experiment [6], 49.8%. Moreover, the growth in [18] is 96%; in experiment [7], 81.3%; in experiment [8], 35%; in experiment [9] it was 80.4%; in experiment [11], 20.3%; in [12] it was 65.4%. Besides, the growth in experiment [13] was 71.2%; in experiment [14], 79.6%; in experiment [15], 91.9%; in [16] it was -11.5% (active).
Turning to `CC(C)(C)c1ccc(C(=O)Nc2nc3ccc(O)cc3s2)cc1`, the growth in experiment [1] is 24.7%; in [2], 30.6%; in [3], 69.6%; in experiment [5], 78.6%; in experiment [6], 47.7%; in experiment [18], 57.6%. In addition, the growth in experiment [7] was 77.3%; in experiment [8], 40.9%; in experiment [9], 28.5%; in [10] it was 62.9%; in [11] it was 34.3%; in experiment [12] it was 14.2%. Further, the growth in experiment [13] is 15.8%; in experiment [14] it was 45.6%; in [15], 14.7%; in [16], 14%.
Turning to `CC/C(=C/c1c(O)cccc1OC)c1ccc2c(OC)cccc2[o+]1`, the growth in experiment [1] is 90.4%; in [2], 101%; in [3] it was 106%; in experiment [4], 99.7%; in experiment [5], 97.8%; in experiment [6] it was 102%. In addition, the growth in experiment [18] was 109%; in [7] it was 107%; in experiment [8], 99.7%; in [9], 106%; in experiment [10], 98.5%; in experiment [11], 97.7%. Moreover, the growth was 101% in experiment [12]; 86.4% in experiment [13]; 104% in experiment [14]; 106% in experiment [15]; 98.9% in experiment [16].
For the compound `COc1ccc([C@H]2c3[nH]c4ccccc4c3C[C@H]3C(=O)N(C4CCN(Cc5c(Cl)cccc5Cl)CC4)CC(=O)N23)c(OC)c1`, the growth was 85% in experiment [1]; 97.5% in experiment [2]; 96.7% in [3]; 97.2% in experiment [4]; 117% in experiment [5]; 78.9% in experiment [6]. Further, the growth was 103% in experiment [18]; 88.4% in experiment [7]; 90.5% in experiment [8]; 83.6% in [9]; 119% in experiment [10]; 102% in [11]. The growth was 95.4% in experiment [12], 92.6% in experiment [14], 113% in experiment [15] and 96.8% in [16].
For `COc1ccc(CCN2C(=O)CSC2=S)cc1`, the growth was 65.8% in experiment [1]; 102% in experiment [2]; 95.7% in experiment [3]; 92.8% in experiment [4]; 111% in [5]; 109% in experiment [6]. Besides, the growth in experiment [7] was 99.4%; in experiment [8], 98.4%; in experiment [9], 50.7%; in [10], 112%; in experiment [11] it was 77.6%; in experiment [12] it was 61.3%. Also, the growth in [13] was 24.2%; in experiment [14], 84.6%; in experiment [15], 110%; in experiment [16] it was 6.12% (active).
As for `CCNC(=O)N1CCc2cc(OC)c(OCCc3ccc(OC)nc3)cc2C1c1ccc(C)cc1C` (stereo unspecified), the growth was 7.67% (active) in experiment [1]; 15.5% in experiment [2]; 31.4% in [3]; 52.5% in [4]; 54% in experiment [5]; 17.2% in experiment [6]. The growth was -2.81% (active) in experiment [7]; 7.35% (active) in experiment [8]; 61% in experiment [9]; -6.5% (active) in experiment [10]; 10% in experiment [11]; 19.6% in [12]. Also, the growth in experiment [13] was 14%; in [14], 8.5% (active); in [15], 13%; in experiment [16] it was 9.57% (active).
